The list is not random: actives were taken first. Their share in the collection is about 18%.
KAT2A inh: blocks human GCN5L2 histone acetyltransferase; Q92830; GCN5L2 HAT assay, ThioGlo1 CoA-SH fluorescence; actives 0.21% (n = 390,000); AID 504327; Potency, µM (highest dose often 58.9 µM), hits mostly inhibitors
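Titration-based screen in which CoA formation is detected via maleimide probe ThioGlo1 (50uM) turning fluorescent on thiol reaction; substrates H3(1-25) 75uM and acetyl-CoA 70uM, GCN5L2 20nM, 20 min incubation at room temperature.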
VDR inhibitor: inhibitors of human vitamin D receptor; P11473; Potency, µM, most hits filed as inhibitors; VDR-SRC2-3 peptide fluorescence polarization, 2 h; actives 0.93% (n = 400,000)
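Compounds are added to VDR with labelled SRC2-3 coactivator peptide and held 2 h at room temperature. Inhibition of the VDR–peptide interaction is then read as a change in fluorescence polarization.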
TDP1 cell noCPT: qHTS for Inhibitors of human tyrosyl-DNA phosphodiesterase 1 (TDP1): qHTS in cells in absence of CPT | DT40 Tdp1-/- hTDP1 cells, no CPT, ATP luminescence, 48 h | Potency, µM (top dose mostly 46.2 µM), most hits filed as inhibitors | actives 15% (n = 420,000); further: nearly all actives have a fitted effect of over 55% in size
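A cellular qHTS used chicken DT40 cells lacking endogenous Tdp1 but carrying stably transfected human TDP1. Compounds were applied without camptothecin, and cell growth kinetics were judged by ATP-dependent luminescence after ≥48 hr.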
PLK1 PBD inh: inhibitors of human PLK1 polo-box domain binding | P53350 | Plk1 PBD binding of FITC phosphopeptide, fluorescence polarization | Potency, µM, hits mostly inhibitors | actives 2.8% (n = 360,000); further: series mostly up to about 57 µM; nearly all actives have a fitted effect of over 65% in size
TDP1 block: inhibitors of human tyrosyl-DNA phosphodiesterase TDP1. Q9NUW8. recombinant TDP1, AlphaScreen DNA substrate cleavage. Potency, µM (titrated, usually from 130 µM), hits mostly inhibitors. actives 0.28% (n = 350,000); further: nearly all actives have a fitted effect of over 40% in size
Target sequence (Q9NUW8 whole entry, looked up): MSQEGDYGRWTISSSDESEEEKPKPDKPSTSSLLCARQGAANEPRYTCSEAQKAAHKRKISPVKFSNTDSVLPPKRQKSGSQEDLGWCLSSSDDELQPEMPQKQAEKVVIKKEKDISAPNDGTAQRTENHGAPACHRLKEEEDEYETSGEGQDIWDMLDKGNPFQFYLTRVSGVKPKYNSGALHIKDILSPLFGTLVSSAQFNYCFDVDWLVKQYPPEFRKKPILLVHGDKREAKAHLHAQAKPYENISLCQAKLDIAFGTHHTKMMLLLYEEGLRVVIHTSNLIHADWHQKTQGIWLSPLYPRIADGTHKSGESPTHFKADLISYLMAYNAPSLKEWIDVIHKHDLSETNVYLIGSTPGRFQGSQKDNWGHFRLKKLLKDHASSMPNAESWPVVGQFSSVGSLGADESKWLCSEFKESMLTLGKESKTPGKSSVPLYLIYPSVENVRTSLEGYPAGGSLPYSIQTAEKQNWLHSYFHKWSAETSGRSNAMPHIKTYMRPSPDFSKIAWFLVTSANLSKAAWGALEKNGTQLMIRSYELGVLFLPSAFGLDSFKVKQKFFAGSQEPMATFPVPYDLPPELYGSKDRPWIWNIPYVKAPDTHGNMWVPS
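Compounds were preincubated with Tdp1 (1 nM final) for 15 min at room temperature before substrate (15 nM final) started a 5 min reaction; beads (10 ug/ml final) were then added for 10 min before AlphaScreen detection.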
TDP1 cell CPT: growth inhibition of DT40 Tdp1-/-;hTDP1 cells with camptothecin (screen for TDP1 inhibitors) | AID 686979 | Potency, µM (doses to about 46.2 µM), actives largely listed as inhibitors | actives 12% (n = 420,000) | chicken DT40 Tdp1-/-;hTDP1 cells + 20 nM CPT, ATP luminescence, 48 h; further: nearly all actives have a fitted effect of over 55% in size
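Chicken DT40 Tdp1-/- cells complemented with human TDP1, 400 cells/well, exposed to compounds plus 20 nM camptothecin for at least 48 h at 37 C; viability read as ATP content by CellTiter-Glo luminescence.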
Of the large screens only hits and unclear results are named; the others gave an inactive call. The call rests on the fitted dose curve; in most records, active means well fitted curve in the direction sought with a large enough effect; inconclusive means small, poorly fitted or top-dose-only effect, or another doubt; inactive means no such curve, though single readings can be large; an effect the other way counts as inactive or inconclusive.

Cc1ccc(CCNC(=O)c2sc3ncccc3c2-n2c(C)ccc2C)cc1	TDP1 cell noCPT 6.51µM, TDP1 cell CPT 11.6µM (no result: PLK1 PBD inh)
c1ccc(-c2csc3ncnc(NCC4COc5ccccc5O4)c23)cc1 (stereo unspecified)	TDP1 cell noCPT 0.92µM, TDP1 cell CPT 0.73µM
CN(C(=O)COC(=O)c1cc(S(=O)(=O)N2CCCCC2)ccc1Cl)c1ccccc1	TDP1 cell noCPT inconclusive, TDP1 cell CPT inconclusive
COc1ccc(-c2ccc(-c3cc(=O)oc4cc(OC)c(OC)c(OC)c34)cc2)cc1	none
CCOC(=O)Nc1ccc(/C=C/c2ccnc3ccccc23)cc1	TDP1 cell noCPT 13µM, TDP1 cell CPT inconclusive (no result: KAT2A inh, VDR inhibitor, PLK1 PBD inh, TDP1 block)
O=[N+]([O-])c1ccc(CN2CC(N3CCN(CC4CC4)CC3)CS2(=O)=O)cc1 (stereo unspecified)	none (no result: KAT2A inh, VDR inhibitor, TDP1 block)
COc1ccc(-c2nnc(SCc3nnc(-c4ccc(Cl)cc4)o3)n2-c2ccccc2)cc1	TDP1 cell noCPT 16µM, TDP1 cell CPT 16µM (no result: KAT2A inh)
Fc1ccc(C(c2ccc(F)cc2)N2CCN(C/C=C/c3ccccc3)CC2)cc1	TDP1 cell noCPT 23.1µM, TDP1 cell CPT 3.66µM
CCC(=O)N(Cc1cc2c(C)cc(C)cc2[nH]c1=O)C1CCCCC1	TDP1 cell noCPT inconclusive, TDP1 cell CPT inconclusive
CN(C)/C=C(\C#N)C(N)=C(C#N)C#N	none
CC(=O)C[C@H]1c2ccccc2S(=O)(=O)N1c1ccccc1	TDP1 cell CPT inconclusive (no result: KAT2A inh, TDP1 block)
Cc1nnc(SCc2nnc(-c3cccs3)o2)n1Cc1ccccc1	none
COc1ccc(-n2c(SCc3nc(-c4ccc(C)cc4)no3)nnc2-c2ccncc2)cc1	none (no result: PLK1 PBD inh)
Cc1cccc(N2CCN(C(=O)c3ccccc3NC(=O)C3=CSCCO3)CC2C)c1 (stereo unspecified)	VDR inhibitor inconclusive, TDP1 cell noCPT inconclusive, PLK1 PBD inh 24µM, TDP1 cell CPT inconclusive
COC(=O)c1ccc2nc(-c3cccc(Br)c3)c(Cc3ccsc3)n2c1	TDP1 cell noCPT inconclusive, TDP1 cell CPT inconclusive (no result: KAT2A inh, VDR inhibitor, TDP1 block)
CCOc1cc(/C=C(\C#N)C(=O)Nc2cccc(C(=O)O)c2)ccc1OCc1ccc(Br)cc1	KAT2A inh inconclusive, TDP1 cell noCPT 29.1µM, TDP1 block 14.1µM, TDP1 cell CPT inconclusive
COc1ccc(S(=O)(=O)NCc2ccc(C(=O)NCCCN3CC(C)CC(C)C3)cc2)cc1 (stereo unspecified)	TDP1 cell noCPT inconclusive, PLK1 PBD inh 26.7µM, TDP1 cell CPT inconclusive
Cc1ccc(OCCNC(=O)CCNC(=O)c2ccc(Cl)cc2)cc1	none
Cc1ccc(CCNC(=O)c2cnc3c(C)cccn3c2=O)cc1	TDP1 cell noCPT inconclusive, TDP1 cell CPT inconclusive (no result: PLK1 PBD inh)
C[N+](C)(CCCOc1ccccc1)c1ccccc1	none (no result: TDP1 cell noCPT, PLK1 PBD inh, TDP1 cell CPT)
COc1cc2nc(CSc3nc(-c4ccc(F)cc4)cs3)[nH]c(=O)c2cc1OC	TDP1 cell noCPT inconclusive, TDP1 cell CPT 15µM
COc1ccc(C(CC(=O)Nc2ccc(F)cc2)c2ccccc2)cc1 (stereo unspecified)	TDP1 cell noCPT inconclusive, TDP1 cell CPT inconclusive
COC(=O)[C@@]1(Cc2ccc(F)cc2)[C@H]2c3cc(C(=O)N4CCCC4)n(CCc4ccc(O)c(O)c4)c3C[C@H]2CN1C(=O)c1ccccc1	none (no result: VDR inhibitor, TDP1 cell noCPT, PLK1 PBD inh, TDP1 cell CPT)
CC(=O)c1ccc(NC(=O)CNCC(c2ccccc2)N(C)C)cc1 (stereo unspecified)	VDR inhibitor inconclusive, TDP1 cell noCPT inconclusive, PLK1 PBD inh 19µM, TDP1 cell CPT inconclusive
COc1cc(/C=C(/C#N)C(=O)Nc2ccc(Cl)cc2)ccc1Oc1nc(Cl)ncc1F	PLK1 PBD inh inconclusive, TDP1 cell CPT 9.2µM
COCc1ccc(C(=O)NC2CCCc3c2cnn3-c2cc(C)cc(C)c2)s1 (stereo unspecified)	TDP1 cell noCPT 21µM, TDP1 cell CPT inconclusive (no result: TDP1 block)
CCOC(=O)C[n+]1c(C)sc2ccc(OC)cc21	VDR inhibitor inconclusive, TDP1 cell noCPT 8.2µM, PLK1 PBD inh 27µM, TDP1 cell CPT 8.2µM
CCOc1ccc(NC(=O)C2CC(=O)NC(=Nc3ccc(Cl)c(Cl)c3)S2)cc1 (stereo unspecified)	none (no result: PLK1 PBD inh, TDP1 block)
CCOC(=O)C1(CCOc2ccccc2)CCN(Cc2cc(OC)c(O)c(OC)c2)CC1	TDP1 cell noCPT inconclusive, PLK1 PBD inh inconclusive, TDP1 cell CPT 29µM (no result: TDP1 block)
